Screens as filed in PubChem BioAssay.
nsP2pro inh: blocks chikungunya virus nsP2 protease peptide cleavage; Q8JUX6; FRET peptide cleavage, nsP2pro, fluorescence 1 h; 1.1% of 31,000 active; Potency, µM (doses to about 24.9 µM), actives largely listed as inhibitors; note: nearly all actives have a fitted effect of over 60% in size
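Purified recombinant nsP2pro (150 nM final) in 10 mM Tris-HCl pH 8.0 with 0.01% Tween 20 was preincubated 15 min at room temperature with compound (7 concentrations, up to 25 uM). FRET peptide 2 substrate (2.5 uM final) was then added; fluorescence was read after 1 h.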
nsP2 cell sec: inhibits CHIKV nsP2 protease in cells; 10% of 450 active; cell-based CHIKV nsP2 protease reporter assay; Potency, µM (series often up to 51.1 µM), usual class: inhibitors; shares compounds with nsP2pro inh; note: nearly all actives have a fitted effect of over 70% in size
Target sequence (Q8JUX6 220-798 limits assumed): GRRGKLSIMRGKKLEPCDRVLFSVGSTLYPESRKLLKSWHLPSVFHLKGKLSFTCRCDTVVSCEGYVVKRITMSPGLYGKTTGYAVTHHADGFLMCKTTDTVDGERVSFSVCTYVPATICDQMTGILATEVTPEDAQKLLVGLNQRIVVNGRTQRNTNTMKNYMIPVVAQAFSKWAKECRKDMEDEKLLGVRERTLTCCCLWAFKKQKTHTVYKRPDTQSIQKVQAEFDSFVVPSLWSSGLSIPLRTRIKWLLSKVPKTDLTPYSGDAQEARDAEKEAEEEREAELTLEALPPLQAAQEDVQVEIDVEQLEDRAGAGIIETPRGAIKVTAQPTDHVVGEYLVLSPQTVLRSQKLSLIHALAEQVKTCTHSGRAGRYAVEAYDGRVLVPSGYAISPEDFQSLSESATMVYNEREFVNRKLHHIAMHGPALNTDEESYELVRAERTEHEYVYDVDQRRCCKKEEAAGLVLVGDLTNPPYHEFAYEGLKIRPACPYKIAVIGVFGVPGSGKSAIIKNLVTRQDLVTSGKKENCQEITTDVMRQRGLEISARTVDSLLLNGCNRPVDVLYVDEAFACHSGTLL
NSP2 full ctr: selectivity test for CHIKV nsP2 protease inhibitors: full-length NSP2; shares compounds with nsP2pro inh; Full-length CHIKV NSP2 protease enzymatic counterscreen; Potency, µM (top dose mostly 50.7 µM), most hits filed as inhibitors; 39% of 410 active; note: nearly all actives have a fitted effect of over 65% in size
Furin counterscr: selectivity counter-screen for CHIKV nsP2 protease inhibitors: human furin. shares compounds with nsP2pro inh. Recombinant human furin enzymatic counterscreen, fluorogenic substrate. Potency, µM (highest dose often 50.6 µM), actives largely listed as inhibitors. 6% of 410 active. AID 1964102
NS23 peptide cs: blocks CHIKV nsP2 protease cleavage of endogenous NS2/3 peptide; shares compounds with nsP2pro inh; Purified CHIKV nsP2 protease, endogenous NS2/3 peptide cleavage; Potency, µM (highest dose often 51 µM), hits mostly inhibitors; 34% of 410 active; AID 1964103; note: nearly all actives have a fitted effect of over 55% in size
Papain counter: papain protease inhibition, counterscreen for nsP2pro inhibitors; shares compounds with nsP2pro inh; purified papain protease activity, enzymatic inhibition; Potency, µM (series often up to 51 µM), usual class: inhibitors; 5% of 410 active
nsP2pro confirm: confirmation of CHIKV nsP2 protease inhibitors; 43% of 410 active; CHIKV nsP2 protease enzymatic activity, qHTS; AID 1964105; shares compounds with nsP2pro inh; Potency, µM (titrated, usually from 25.5 µM), most hits filed as inhibitors; note: nearly all actives have a fitted effect of over 75% in size
HCV NS3 4A cs: inhibits HCV NS3/4A protease in an nsP2pro selectivity counterscreen; shares compounds with nsP2pro inh; HCV NS3/4A protease biochemical counterscreen; Potency, µM (highest dose often 50.9 µM), usual class: inhibitors; 20% of 410 active; AID 1964106; note: nearly all actives have a fitted effect of over 55% in size
Hits are given with their value; - = inactive; ? = inconclusive; . = no result shown; [ ] = remark or other dose. Shown is part of a subset that was picked to be rich in hits. Calls come from the whole dose curve.

SMILES	nsP2pro inh	others
COc1ccc(-c2ccc3cc(C(=O)O)ccc3c2)cc1C12CC3CC(CC(C3)C1)C2	-
Cc1nc2ccccc2c(-c2ccc3c(c2)CCCO3)c1C(OC(C)(C)C)C(=O)O (stereo not drawn)	-
COc1cccc(CN2CCCC3(CNc4ccccc4[S+](=O)([O-])N3)C2)c1 (stereo not drawn)	-
O=C(Nc1ccc(N2CCN(CCOc3ccc(Cl)cc3)CC2)c(C(=O)O)c1)c1ccc(F)cc1	3.5µM	nsP2 cell sec=-;NSP2 full ctr=3.3µM;Furin counterscr=?;NS23 peptide cs=8.2µM;Papain counter=-;nsP2pro confirm=7.1µM;HCV NS3 4A cs=2.1µM
C/C(=N\NC(=O)C(NC(=O)c1ccccc1)c1n[nH]c(=O)c2ccccc12)c1cccc(Br)c1 (stereo not drawn)	9.88µM	nsP2 cell sec=-;NSP2 full ctr=-;Furin counterscr=-;NS23 peptide cs=-;Papain counter=-;nsP2pro confirm=-;HCV NS3 4A cs=-
COc1ccccc1-c1ccc2c(n1)CN(Cc1ccccc1C)C(=O)CO2	-
Cc1ccc(C(=O)N2CCC3(CC2)N=C(c2cccc(Br)c2)NO3)s1	-
Cc1nnc(-c2cnn(C)c2N)n1CCc1cccs1	-
CC(=O)Nc1ccccc1	-
CNc1nc2c(s1)C(c1cccc(F)c1)CC(=O)N2 (stereo not drawn)	3.16µM	nsP2 cell sec=-;NSP2 full ctr=?;Furin counterscr=-;NS23 peptide cs=10.3µM;Papain counter=-;nsP2pro confirm=5.65µM;HCV NS3 4A cs=-
CCOC(=O)[C@H](CCc1ccccc1)N[C@H](C)C(=O)N1C2CCCCC2C[C@H]1C(=O)O (stereo partly drawn)	-
CCn1c(=O)c(-c2ccn[nH]2)cc2c(C)nc(N)nc21	-
COc1ccccc1NCc1cccn1-c1nnc(N2CCCCCC2)s1	-
COC1CCCC/C(C)=C/C2C=C(C)C(C)C3C(CC(C)C)NC(=O)C23C(=O)C1 (stereo not drawn)	-
O=C(c1ccc(C(F)(F)F)cc1)N1CCCC(C(=O)N2CCC(c3nc4ccncc4[nH]3)CC2)C1 (stereo not drawn)	-
CCOC(=O)c1cnc2ccc(-c3cncc(NS(=O)(=O)c4ccccc4)c3)cn12	-
OC[C@H]1O[C@@H](OCCc2ccc(O)cc2)[C@H](O)[C@@H](O)[C@@H]1O	-
CCOC(=O)Nc1ccc(NCc2c(C)cc(C)cc2C)cc1N	?	nsP2 cell sec=?;NSP2 full ctr=-;Furin counterscr=-;NS23 peptide cs=?;Papain counter=-;nsP2pro confirm=-;HCV NS3 4A cs=-
Cc1ccc(-c2cc(C(=O)NCc3cccs3)nn3cnnc23)cc1	-
COC(=O)C1CCc2sc(NC(=O)Cc3ccccc3)c(C(=O)Nc3ccc(Cl)cc3)c21 (stereo not drawn)	-
COc1cccc(CN2Cc3cc(NC(=O)c4ccc(F)cc4F)ccc3OC(C)C2=O)c1 (stereo not drawn)	-
COc1ccc(CNC(=O)c2nc(SCc3ccccc3F)ncc2Cl)cc1	-
C=C(C(=O)O)C1CC2=C(C)C(=O)CC2C(C)CC1O (stereo not drawn)	4.42µM	nsP2 cell sec=?;NSP2 full ctr=?;Furin counterscr=-;NS23 peptide cs=?;Papain counter=-;nsP2pro confirm=?;HCV NS3 4A cs=-
Cc1ccc(-c2csc3ncnc(Sc4nnnn4C)c23)cc1	-
COCC1CN(Cc2ccc(Br)s2)CC12CCNCC2 (stereo not drawn)	?	nsP2 cell sec=?;NSP2 full ctr=?;Furin counterscr=-;NS23 peptide cs=?;Papain counter=-;nsP2pro confirm=?;HCV NS3 4A cs=?
SMILES	nsP2pro inh	others
CCC(C)/C=C(C)/C=C/C1=CC2=CC(=O)C(C)(O)C(OC(C)=O)C2CO1 (stereo not drawn)	-
O=C1CCCC2=C1C(c1ccn[nH]1)N=C(Nc1nc3ccccc3o1)N2 (stereo not drawn)	-
COc1cc(Cl)ccc1C(=O)Nc1nc(-c2ccccc2)cs1	-
COc1ccc(-c2c(Cl)ncn2-c2ccc(S(N)(=O)=O)cc2)cc1F	-
CC(C)CC(=O)N1[C@@H](c2ccco2)[C@@H](C(=O)O)C[C@]12CCCCNC2=O	?	nsP2 cell sec=-
CNC(=O)c1ccccc1Oc1nc(Nc2cc(OC)c(OC)c(OC)c2)ncc1Br	-
C=C1CC23CC1CCC2C12OC(=O)C(C)(C(O)CC1O)C2C3C(=O)O (stereo not drawn)	?	nsP2 cell sec=-;NSP2 full ctr=-;Furin counterscr=-;NS23 peptide cs=-;Papain counter=-;nsP2pro confirm=-;HCV NS3 4A cs=-
Cc1nn(-c2ccccn2)c(C)c1[C@@H]1C=C[C@@H](NC(=O)CCC(=O)O)C1	-
Cc1ccc(CN2C[C@]34C=C[C@H](O3)C(C(=O)N(C)Cc3ccsc3)C4C2=O)cc1C (stereo partly drawn)	-
CCOC(=O)c1ccc(O)c2ncc(N3CCC(C(=N)N)CC3)cc12	-
CCCCOc1ccc(C(=O)Nc2ccc(F)cc2F)cc1	-
O=C(NCc1ccccc1)c1nc(S(=O)(=O)Cc2ccc(F)cc2)ncc1Cl	7.6µM	nsP2 cell sec=0.46µM;NSP2 full ctr=12µM;Furin counterscr=-;NS23 peptide cs=5.2µM;Papain counter=-;nsP2pro confirm=3.6µM;HCV NS3 4A cs=?
O=[N+]([O-])c1ccc(CNc2ccc([S+](=O)([O-])Nc3nccs3)cc2)c(O)c1	-
CCN1CCN(c2ncc3c(n2)CCN(Cc2ccc(Br)s2)C3)CC1	-
Cn1cnc(CCNc2ncnc3ccc(-c4ccc5c(c4)OCO5)cc23)c1	-
CNCCN1CCC(OCc2ccccc2)CC1	-
CC1(C)C[C@H]2C=C(C=O)[C@]3(C(=O)O)C[C@]3(C)[C@H]2C1	-
CC1=C(C(=O)O[C@@H]2O[C@H](COC3OCC(O)C(O)C3O)[C@@H](O)[C@H](O)[C@H]2O)C(C)(C)CCC1 (stereo partly drawn)	-
C=C1CCC2C(C)(C(=O)O)CCCC2(C)C1CC/C(=C\CO)CO (stereo not drawn)	-
COc1ccc(-c2ccc3nc(-c4cccc(F)c4)oc3c2)c(OC)c1OC	?	nsP2 cell sec=?
O=C(CN(Cc1cccc2ccccc12)C1CC1)Nc1ccc(N2CCOCC2)cc1	-
COC(=O)c1ccc(O)c2ncc(-c3ccc(C(=O)N4CCNCC4)cc3)cc12	-
C=C1C[C@]23C[C@H]1CC[C@H]2[C@@]12CC[C@H](O)[C@@](C)(C(=O)O1)[C@H]2[C@@H]3C(=O)O	-
CN(C)C(=S)SC(=S)N(C)C	8.81µM	nsP2 cell sec=-;NSP2 full ctr=29.1µM;Furin counterscr=-;NS23 peptide cs=-;Papain counter=-;nsP2pro confirm=7.11µM;HCV NS3 4A cs=?
Nc1cccc(-c2ccc(NC(=O)c3cccs3)cn2)c1	-
Nc1nc(NC2CC2)cc(-c2cccc(Cl)c2Cl)n1	-
